In ChEMBL document CHEMBL3988442, “University of Dundee, Small-Polar-MMV Screening Library” (2021):
Out of some 48,000 compounds screened, about 13,000 (27%) showed an effect of 50% or more. This is one part of the list.

What follows are compounds tested on Wolbachia pipientis (assay: Anti-Wolbachia Cell-Based Screen). Settings: 5 µM.
Format: functional
Set-up: scale not given: in the data most compounds retested in dose-response had high values

| Structure (SMILES) | Percent Effect [%] |
| --- | --- |
| CCC(NC(=O)c1cnc(N(C)C)nc1C)c1ccc(S(C)(=O)=O)cc1 (stereo unspecified) | -15.6 |
| Cc1ccc(N2CCCc3sc(C(=O)NCc4ccc(C)o4)nc32)nn1 | -0.9915 |
| Cc1nc(-c2c(-c3ccccc3)ncn2[C@H]2C[C@@H](C(=O)O)N(C)C2)co1 | -9.295 |
| Cc1nn(C)cc1CN1CCc2c(nc(-c3ccccn3)[nH]c2=O)C1 | 96.61 |
| COC(=O)C1CCN(C(=O)Nc2cc(-n3cccc3)ccc2F)CC1 | -12.66 |
| Cc1nc(C)n(CC2CCCN2Cc2ccc(F)cc2C#N)n1 (stereo unspecified) | -2.788 |
| COc1ccccc1CC(NC(=O)N1CCOCC1)C(C)C (stereo unspecified) | -8.474 |
| N#Cc1ccnc(N2CCN(C3CCOC3=O)CC2)c1 (stereo unspecified) | -3.021 |
| COc1ccc(OCCNC(=O)c2ccc3c(=O)[nH][nH]c(=O)c3c2)cc1 | 4.909 |
| O=C(c1ccccc1F)N1CCN(c2ccc(-n3cccc3)nn2)CC1 | -6.21 |
| CCOc1nnc(CN2CCC(c3cc4ccccc4[nH]3)CC2)s1 | -12.75 |
| Nc1ncc(CN2C[C@H](C3CC3)[C@@H](N)C2)cn1 | -6.254 |
| CC(=O)N1CCCn2c(nc(CNS(=O)(=O)C3CC3)cc2=O)C1 | -2.795 |
| Cc1cccc(C(=O)N2CCCn3cnc(CN4CCCC4=O)c3C2)n1 | 84.9 |
| Cc1nc(N2CCCC2)nc2c1CCN(Cc1ccco1)CC2.O=C(O)C(F)(F)F | -6.041 |
| O=C(CN1CCCCC1Cn1cncn1)NC1CCN(C2CC2)CC1 (stereo unspecified) | -6.056 |
| CCNC(=O)N1CCCC(c2noc(CC)n2)C1 (stereo unspecified) | -3.898 |
| Cc1ccccc1N1CCN(C(=O)c2cnn(C(C)C)c2)C(C)C1 (stereo unspecified) | 2.986 |
| COC(=O)N1CCCC(C(=O)N2CCCCC2)C1 (stereo unspecified) | -8.373 |
| Cn1c(CN2CCCC(Cn3cc(CCO)nn3)C2)cc2ccccc21 (stereo unspecified) | -3.517 |
| O[C@H]1CC[C@@H](Cc2cc(-c3ccccc3)on2)O[C@@H]1CNCC1CC1 | 0.08363 |
| O=C(NCCO)c1coc(Cn2cnc3ccccc32)n1 | -7.13 |

| Structure (SMILES) | Percent Effect [%] |
| --- | --- |
| CC(C)(N)c1cn(C2CCN(c3ncccc3Cl)CC2)nn1 | -9.362 |
| CCS(=O)(=O)NCCNc1c(C#N)cnc2c(F)cc(F)cc12 | 9.088 |
| O=C(NCC1CCOC1)c1cc(-c2ccc(Cl)cc2)n[nH]1 (stereo unspecified) | -17.32 |
| CCC(C)c1noc(C2CCN(C(=O)c3cccnc3)CC2)n1 (stereo unspecified) | -14.35 |
| CSc1nc2cc(C)n(CC(=O)NC(C)C)c2c(=O)n1CC(C)C | 0.5328 |
| O=C(C1CCOCC1)N1C[C@@H](F)[C@@H](OCc2nc3cc(F)ccc3[nH]2)C1 | -12.95 |
| NC(=O)[C@@H]1Cc2ccccc2CN1S(=O)(=O)N1CCCCCC1 | 103 |
| Cc1ccc(C(CNCc2ncc[nH]2)N2CCOCC2)s1 (stereo unspecified) | -41.63 |
| CCCC(=O)NCc1cc(Br)c(OC)c(OC)c1 | -2.36 |
| O=C(O)C(F)(F)F.O=C(O)C(F)(F)F.c1csc(CN2CCC3(COCCN(CC4CC4)C3)C2)n1 (stereo unspecified) | 26.97 |
| Cc1nc(C)n(C2CCCN(C(=O)CCc3ccncc3)C2)n1 (stereo unspecified) | 4.522 |
| CCN(CC(=O)NC)C(=O)Cc1nc(-c2ccco2)oc1C | -1.768 |
| CCc1nc(C)sc1CN1CC[C@](C)(O)[C@H](C)C1 | 84.46 |
| O=C1CC2(CCN(Cc3ncc[nH]3)CC2)CN1Cc1ccc(Cl)cc1 | 9.235 |
| CC(NC(=O)c1ccc2c(c1)OCC(=O)N2)c1ccccc1F (stereo unspecified) | -1.956 |
| CNS(=O)(=O)CC(=O)N(Cc1ccccc1)c1ccc(C)cc1 | -6.093 |
| CNC(=O)C1CN(C)CCN1c1nc(C)cc(C)n1 (stereo unspecified) | 94.41 |
| O=C(c1ccoc1)N1CCOCC2(CCN(Cc3cccs3)C2)C1 (stereo unspecified) | 98.93 |
| CCN1CCC(N2CCN(c3cc(-c4nc(C)no4)ccn3)CC2)CC1 | 10.41 |
| O=C(Cc1cccs1)N1C[C@@H]2CN(Cc3ccoc3)CCO[C@@H]2C1.O=C(O)C(F)(F)F | -6.419 |
| C1CN(CC2CCOCC2)Cc2c(CN3CCOCC3)nnn2C1 | 2.088 |
| CSc1ncccc1C(=O)NCCC(O)c1cccs1 (stereo unspecified) | 13.17 |

| Structure (SMILES) | Percent Effect [%] |
| --- | --- |
| CC(=O)C(Cc1ccccc1)NC(=O)CSc1nncn1C (stereo unspecified) | 8.647 |
| Cc1cc(-c2cnc(NC3CCCCC3)nc2-c2ccco2)on1 | 96.71 |
| Cc1nccn1CC1CCCN1CCCc1nc(-c2cccs2)no1 (stereo unspecified) | 8.035 |
| COc1cccc(-c2cc(NCC(=O)O)nc3[nH]ccc23)n1 | -3.915 |
| O=C1NCCN2CCN(Cc3ccc(Cl)c(Cl)c3)CC12 (stereo unspecified) | -5.038 |
| CCC(Cn1ccnc1)n1cnc2scc(C)c2c1=O (stereo unspecified) | 110.7 |
| Cc1cnn(CCC(=O)Nc2cccnc2N2CCC(CO)CC2)c1 | -13.92 |
| Cc1nc2c(c(NCc3ccccc3)n1)CCN(C(=O)NC(C)C)CC2 | 7.807 |
| O=C(c1ccc(C2CCCN2C(=O)c2ccoc2)s1)N1CCOCC1 (stereo unspecified) | -19.01 |
| N#Cc1ccc(SCCCO)c(F)c1 | -3.443 |
| Cl.Cn1cc(CN2CCN(CC3(c4ccccc4)CC3)CC2)cn1 | 82.02 |
| O=C(CN(Cc1cccs1)C1CCS(=O)(=O)C1)NCC1CCCCC1 (stereo unspecified) | 2.941 |
| Cc1[nH]ccc1C(=O)N1CCCC(c2ccc(C(=O)O)cc2)C1 (stereo unspecified) | 104 |
| CC(C)(C)c1n[nH]cc1CNC1CCC(C(F)(F)F)CC1.Cl (stereo unspecified) | 89.77 |
| c1ccc(CN2CCC(Cc3noc(C4CC4)n3)CC2)cc1 | 27.3 |
| Cc1cnn(CCCNC(=O)N2CCCCC(N3CCCC3)C2)c1 (stereo unspecified) | -6.749 |
| CC(C)c1cc2c(s1)NC(c1ccccc1)NC2=O (stereo unspecified) | 97.8 |
| Fc1cnc(N2C[C@@H]3C[C@@H](c4nc(C5CC5)cs4)O[C@@H]3C2)nc1.O=C(O)C(F)(F)F | 94.12 |
| CS(=O)(=O)N1CCOCC2(CN(Cc3nccs3)CCO2)C1.O=C(O)C(F)(F)F (stereo unspecified) | 6.136 |
| COc1ccc(CN(C(=O)C2CCCOC2)c2ccncc2)cc1 (stereo unspecified) | -5.222 |
| Cc1ccc(CC(=O)N2CCCCC2Cn2cccn2)cn1 (stereo unspecified) | 89.03 |
| CSCC(C)(O)CNC(=O)Nc1ccc(C)cc1Br (stereo unspecified) | 7.748 |
